Test results published in PubChem BioAssay AID1159580 (chemical genetic matrix, 2015).
Out of some 5,500 compounds screened, about 2,000 (36%) were called active. Not shown: some 18% with an inconclusive outcome. Rule as the data show it: active = normalized growth mostly below about 0.91 (no sharp cut-off); inconclusive = no clear call, values can overlap the other calls; inactive = mostly above about 0.92. This is one part of the list.

Test: chemical genetic growth profiling, strain panel (AID 1159580);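 also: tested at 20 µM; growth read once vehicle control cultures reached saturation at 30 °C; 1 = growth at the plate median or of vehicle wells; lower values mean less growth of the strain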
Conditions: S. cerevisiae deletion strains, growth OD

Measured: normalized growth

N[C@H](CCCCCP(=O)(O)O)C(=O)O
inactive: locus YAL013W, strain DEP1, hits give low values 0.989 | locus YAL040C, strain CLN3, hits give low values 1.06 | locus YCL061C, strain MRC1 (second series), hits give low values 1.01 | locus YER002W, strain NOP16, hits give low values 1 | locus YGR078C, strain PAC10, hits give low values 1 | locus YJR075W, strain HOC1, hits give low values 1.01 | locus YMR263W, strain SAP30, hits give low values 1.01 | locus YNL128W, strain TEP1, hits give low values 0.987 | locus YNL153C, strain GIM3, hits give low values 1.02 | locus YNL175C, strain NOP13, hits give low values 0.994 | locus YNL197C, strain WHI3, hits give low values 0.968 | locus YNL224C, strain SQS1, hits give low values 1 | locus YOR083W, strain WHI5 (second series), hits give low values 0.964 | locus YPL055C, strain LGE1, hits give low values 0.997 | locus YPL241C, strain CIN2, hits give low values 1
